# Laboratory results taken from PubChem BioAssay AID588436 (Broad Institute, 2011).
# Screen size: about 350,000 compounds; about 550 (0.16%) were called active. The sample as a whole holds a higher share of actives than the screen did. A number with no mark means an inactive call. No stated cut-off is given here; in the data, active means activation mostly above about 9.7% (no sharp cut-off); inconclusive means no clear call, values can overlap the other calls; inactive means mostly below about 3.7%.
# Assay: inducers of Vibrio cholerae quorum light production without autoinducers, primary screen, BH1578 luxS cqsA deficient, single point (AID 588436)
# Settings: V. cholerae BH1578 lux reporter, luminescence, 6 h, at 18.7 µM; hits give high values
row,SMILES,activation
1,COc1ccc(C)cc1NC(=O)NCCCCc1ccccc1,inactive
2,O=C(NCc1ccc(Cl)cc1)C(=O)NCC1CCCN1S(=O)(=O)c1cccs1 (stereo unspecified),inactive
3,O=C(C1CC(=O)N(c2ccc(F)cc2)C1)N1CCN(c2ccccc2)CC1 (stereo unspecified),-0.28%
4,O=C(CN1CCC(O)(c2cccc(C(F)(F)F)c2)CC1)NCCc1ccccc1,277% (active)
5,N#Cc1c(C(F)(F)F)cc(-c2cccs2)nc1N1CCCCC1,-0.871%
6,CCOP(=O)(OCC)C(Nc1cccc(C)c1)c1ccc(F)cc1 (stereo unspecified),-0.244%
7,N#Cc1c(C(F)(F)F)cc(-c2ccccc2)nc1SCC(=O)N1CCOCC1,-0.279%
8,O=C(Nc1ccc2c(c1)CCC2)c1cccc(S(=O)(=O)Nc2ccccc2Cl)c1,0.69%
9,Cc1c(C(=O)O)nnn1-c1nonc1N,1.08%
10,COc1ccc(NC(=O)CN(C)C(=O)CNC(=O)C2CCCCC2)cc1,1.72%
11,CCOc1ccc(S(=O)(=O)N/N=C(\C)c2ccc(Cl)c(Cl)c2Cl)cc1,inactive
12,CC(C)(C)c1ccc(/C=C2\Oc3c(ccc(O)c3CN3CCN(CCO)CC3)C2=O)cc1,-0.166%
13,CC(=O)OC(C)C[N+](C)(C)C (stereo unspecified),22.9% (active)
14,CCNC(=O)C1(C)CCN(Cc2ccc(C(=O)OCC)o2)C1 (stereo unspecified),-0.406%
15,O=C(c1cccs1)n1nc(NCc2ccccc2)nc1NCc1ccccc1,-0.325%
16,Cc1c(Br)c([N+](=O)[O-])nn1CC(=O)Nc1sc2c(c1C(=O)OC(C)C)CCC(C)C2 (stereo unspecified),-0.23%
17,CCOC(=O)C1(CCOC)CCN(Cc2ccc(C(=O)OC)cc2)CC1,0.0345%
18,CCC(=O)NC(NCC1CCCO1)C(Cl)(Cl)Cl (stereo unspecified),16.7% (active)
19,COc1ccc(Cl)cc1NC(=O)COC(=O)c1ccc(Br)o1,78.5% (active)
20,CCN(CC)c1nc(-c2ccccc2)cc(C(F)(F)F)c1C#N,17.9% (active)
21,CCN(CC(=O)NCc1ccc(Cl)cc1)C(=O)CSc1ccccc1,39.3% (active)
22,CC(C)CC(=O)N1CCN(Cc2cccc(Cl)c2)CC1,inactive
23,CCNc1nc(NCC)nc(N(C)n2cnnc2)n1,-0.319%
24,Cc1nn(C)c(C)c1S(=O)(=O)N1CCC(CO)(Cc2ccc(Cl)cc2)CC1,-0.416%

row,SMILES,activation
1,CCCCC(=O)Nc1ccccc1N1CCN(c2ccc(F)cc2)CC1,inactive
2,Cc1ccc(SCC(=O)Nc2nncs2)cc1,inactive
3,CC(C)CC(=O)N1CCN(Cc2ccccc2Br)CC1,144% (active)
4,CC(C)CC(N=C1NC(C)(C)Cc2ccccc21)C(=O)O (stereo unspecified),-0.478%
5,COc1ccc(C(C)C)cc1-c1ccc2nncn2c1,-1.12%
6,Cc1cc(C)nc(SCc2cn3c(C)cc(C)nc3n2)n1,-0.12%
7,O=[N+]([O-])c1ccc2nc(-c3ccccn3)[nH]c2c1,inactive
8,Cc1cccc(N2CCN(C(C)C(=O)N3CCc4ccccc43)CC2)c1C (stereo unspecified),-0.336%
9,COc1ccc(CNc2nnnn2C)cc1,25.8% (active)
10,CC1Cc2ccccc2N1S(=O)(=O)c1ccc(Cl)nc1 (stereo unspecified),inactive
11,COc1ccccc1CN1CCN(C(=O)Cc2ccccc2)CC1,inactive
12,CS(=O)(=O)c1sc(C(=O)NC(=S)Nc2ccc(OC(F)(F)F)cc2)c2c1C=CCC2,0.546%
13,O=C(COC(=O)CNC(=O)C1CCCCC1)NCc1ccccc1,inactive
14,CSc1ccc(S(=O)(=O)NCc2ccc(Cl)cc2)cc1,-1.22%
15,Cc1cccc(CN2CCC(n3nccc3NC(=O)c3ccccc3C)CC2)n1,-0.82%
16,O=[N+]([O-])c1cnc2ccc3ccccc3c2c1,31.2% (active)
17,COC(=O)CN1C(=O)C(C)(C)Oc2ccc(C(=O)Nc3cccc(OC)c3)cc21,-0.813%
18,CN(C)c1ccc(CSc2ccccc2)cc1,inactive
19,COC(=O)C1=C(C)N(c2ccc(C)cc2)/C(=C/c2ccc(O)cc2)C1=O,-0.588%
20,NC(=O)c1nsc(C(=O)N(CC(=O)NCc2ccc(F)cc2)Cc2ccco2)c1N,25% (active)
21,CNc1cncc(-c2cccc(C(=O)N3CCOCC3)c2)n1,3.33%
22,O=C(NC1CCN(C(=S)NCc2ccco2)CC1)c1ccc(F)cc1,inactive
23,Cc1nc(-c2ccccc2)cn2c1nc1ccccc12,inactive
24,CCOC(=O)C1(CCOc2ccccc2)CCN(Cc2ccc(C#CCCO)cc2)CC1,inactive

row,SMILES,activation
1,COc1cccc(N(C(=O)CNC(=O)c2ccco2)C(C(=O)NC2CCCCC2)c2cccnc2)c1 (stereo unspecified),0.162%
2,COC(CNC(=O)Cn1ncc2ccsc2c1=O)OC,inactive
3,C=CCn1cc(-c2cccc(C(F)(F)F)c2)cc(C#N)c1=O,-4.13%
4,CS(=O)(=O)N1CCCC(C(=O)Nc2ccccc2C(F)(F)F)C1 (stereo unspecified),-3.85%
5,CC(NCc1cccs1)C(=O)Nc1cc(Cl)cc(Cl)c1 (stereo unspecified),-0.542%
6,COc1ccc(-c2cc(C)nc3nc(N)nn23)cc1,-1.41%
7,Cn1ccc(=Nc2ccc(NC(=O)c3ccc(N=c4ccn(C)c5ccc([N+](=O)[O-])cc45)cc3)cc2)cc1,52.2% (active)
8,CCN1CN(Cc2ccccc2)CNC1=S,inactive
9,CCCNC(=O)C1(C)CCCN(Cc2cccc(C(F)(F)F)c2)C1 (stereo unspecified),inactive
10,CCn1c2c(c3ccc(OC)cc31)CCCC2=O,inactive
11,Cn1c(C(=O)O)ccc1S(=O)(=O)N(Cc1ccccc1)Cc1ccccc1,inactive
12,COc1ccc(OCCCC(=O)Nc2cccc(S(=O)(=O)N3CCCCCC3)c2)cc1,-0.87%
13,O=C(CN1CCCCC1)Nc1ccc(Br)cc1C(=O)c1ccccc1Cl,-0.319%
14,COc1ccccc1C(=O)NCCn1cc(SCC(=O)NCc2ccco2)c2ccccc21,-0.41%
15,Cc1cccc(C)c1NC(=O)COC(=O)c1ccccc1O,-0.155%
16,CCCCNC(=O)C1CCCN(S(=O)(=O)c2ccc(S(=O)(=O)NCC(C)C)cc2)C1 (stereo unspecified),-0.448%
17,Cc1ccsc1-c1nc(CSCC(=O)NCCN2CCCC2)c(C)o1,-0.308%
18,O=C(O)C1CCCN1c1nc(Cl)ccc1[N+](=O)[O-] (stereo unspecified),inactive
19,O=C(Nc1ccccc1C(=O)N1CCOCC1)c1ccc(Cl)cc1,-0.216%
20,CCCc1ccc(C(=O)[C@@H]2[C@@H](C(C)=O)N3c4ccc(F)cc4C=C[C@@H]3[C@@]23C(=O)Nc2ccccc23)cc1,-0.383%
21,COc1ccc(S(=O)(=O)N2CCN(c3cnccn3)CC2)cc1,42.2% (active)
22,CCN(CC(=O)Nc1ccccc1C(F)(F)F)C(=O)CSCc1c(C)noc1C,inactive
23,CC(=O)OCCN(CCCn1c(-c2ccncc2)nc2ccccc21)c1nc(-c2ccc(C)cc2)cs1,-0.447%
